Key:
Test in all cases: PBM binding z-score (relative to random genomic background probes); higher = stronger binding; sequences stand for … in GC…GCGATTGACAGCGTAGAATGAAGG
[1] = system: PPARg:RXRa DBDmut IVT, anti-RXR (DBD mutation: RXRa K156A/R161A, NR concentration 270 nM, RXRa partner concentration 90 nM)
Outline: (§1)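 Binding buffer was PBS pH 7.4 with 2% milk, 0.02% Triton X-100, 1 mM DTT, 0.2 mg/mL BSA and 0.4 mg/ml salmon testes DNA. In it, ligand-free nuclear receptor dimers were incubated 1 h on custom Agilent 4×180K protein-binding microarrays carrying double-stranded probes. Antibodies against each partner (one per run) detected binding, and z-scores were calculated against random background probes after regression normalization of scanned fluorescence.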

[2] = system: PPARg:RXRa IVT, anti-PPARg (NR concentration 270 nM, RXRa partner concentration 90 nM)
Outline: as §1

[3] = system: PPARg DBDmut:RXRa IVT, anti-PPARg (DBD mutation: PPARg1 K132A/R137A, NR concentration 270 nM, RXRa partner concentration 90 nM)
Outline: as §1

[4] = system: PPARg DBDmut IVT, anti-PPARg (DBD mutation: PPARg1 K132A/R137A, NR concentration 270 nM)
Outline: as §1

[5] = system: PPARg homodimer (NR concentration 180 nM)
Outline: as §1

[6] = system: PXR:RXRa (NR concentration 270 nM, RXRa partner concentration 90 nM)
Outline: as §1

[7] = system: PXR homodimer (NR concentration 270 nM)
Outline: as §1

[8] = system: RARa:RXR (NR concentration 270 nM, RXRa partner concentration 90 nM)
Outline: as §1

[9] = system: RARa homodimer (NR concentration 270 nM)
Outline: as §1

[10] = system: RARb:RXRa (NR concentration 270 nM, RXRa partner concentration 90 nM)
Outline: as §1

[11] = system: RARb homodimer (NR concentration 270 nM)
Outline: as §1

[12] = system: RARg:RXRa (NR concentration 270 nM, RXRa partner concentration 90 nM)
Outline: as §1

[13] = system: RARg homodimer (NR concentration 270 nM)
Outline: as §1

[14] = system: RXRa DBDmut IVT, anti-RXR (DBD mutation: RXRa K156A/R161A, NR concentration 90 nM)
Outline: as §1

[15] = system: RXRa homodimer (NR concentration 180 nM)
Outline: as §1

[16] = system: THRa:RXRa (NR concentration 90 nM, RXRa partner concentration 90 nM)
Outline: as §1

[17] = system: THRa homodimer (NR concentration 90 nM)
Outline: as §1

[18] = system: VDR homodimer (NR concentration 270 nM)
Outline: as §1

Sequence	PBM binding z-score [1]	PBM binding z-score [2]	PBM binding z-score [3]	PBM binding z-score [4]	PBM binding z-score [5]	PBM binding z-score [6]	PBM binding z-score [7]	PBM binding z-score [8]	PBM binding z-score [9]	PBM binding z-score [10]	PBM binding z-score [11]	PBM binding z-score [12]	PBM binding z-score [13]	PBM binding z-score [14]	PBM binding z-score [15]	PBM binding z-score [16]	PBM binding z-score [17]	PBM binding z-score [18]
TAGCCTAGGTCAGTCAGGGGCCAGTATAGAAAGC	0.759	1.71	0.0282	-0.431	0.236	0.48	-0.639	1.32	-0.63	3.21	2.81	4.53	3.75	-0.63	1.18	1.86	0.122	0.0513
CCTGCTAGATCAATGGTCAGCTAAAGCAGCTCGC	-0.539	-0.867	-1.21	-1.31	-0.942	-0.879	-0.691	-0.744	-0.962	-0.116	-0.343	-0.647	-0.492	0.00874	-0.596	-0.908	-1.01	-0.711
GCATATAGGTAATAGAAGGTGAAAGTCCGATTGT	3.98	3.21	0.445	0.104	0.675	0.246	0.153	0.961	0.689	0.402	0.803	0.423	0.585	0.488	0.618	2.5	-0.242	0.274
TCAAGTAGGTTACCAATGGGGCATTCAGCTTTCT	6.09	5.24	0.706	-0.182	0.999	0.326	-0.278	0.518	0.134	1.27	1.04	1.42	0.77	1.45	0.978	0.342	-0.498	-0.25
TCGAGTAGGTTAGTCGGGGCATACAGCCAACATA	2.34	1.89	-0.401	-0.126	-0.0659	0.333	0.0501	0.379	-0.329	0.592	0.452	0.28	0.255	0.235	0.45	1.02	-0.188	-0.0779
TCGAGTAGGTTAGGGGCATGCAGAATGGCGTCGA	1.92	1.32	-0.639	-1.3	0.568	0.108	-0.44	0.383	-0.355	1.2	1.07	0.351	0.462	0.22	0.663	0.973	0.12	0.0612
CCGACTGGGGCAAAGGGTACCATACTCAGTACGA	3.56	4.9	-0.131	-0.788	1.03	-0.113	-0.353	0.544	-0.388	1.11	0.849	0.946	0.506	-0.546	0.731	0.31	-0.963	0.0229
CAAACTAGGTCACCGGATGGTCAAAGTCCGCATG	8.46	8.82	4.83	2.57	3.76	2.49	0.137	3.77	1.02	4.29	4.02	5.82	5.58	1.74	4.05	3.57	1.85	1.1
ACTATTAGTTGACTTAGGGCAACCCATACGACGC	0.51	0.696	0.977	1.6	0.67	0.18	0.375	0.59	1.02	0.823	1.13	0.747	1.04	0.729	0.631	1.55	0.725	0.642
CATACAGGGTCAGCTACGCCAGAGTAGGGACGGC	1.11	2.35	0.652	1.25	1.54	2.22	-0.0173	3.27	0.771	3.99	2.9	4.44	4.43	1.69	4.11	2.73	0.834	1.09
TCGAGTACGTTAGGGGCATTCAGAATGGCGTCGA	0.475	-0.595	-1.29	-1.15	-0.704	1.69	5.78	-0.118	-0.866	0.723	0.267	0.169	-0.0328	3.64	0.3	0.637	-0.622	5.05
CCGAGTAGTTTATGGGGCATTCAGGCAACGGTGA	1.6	1.4	-0.427	-0.259	0.266	-0.181	-0.00127	-0.101	-0.193	0.282	0.512	-0.0698	0.182	0.904	-0.158	0.238	0.0882	0.37
GCTTACGGGTCAAAGGTTATAGCTTGAATAGAAT	4.25	5.72	1.28	1.02	1.88	5.86	0.119	7.89	0.811	4.34	3.13	6.69	4.63	2.37	8.87	3.57	-0.0839	1.45
TAGCCTAGGTCAGGGGCCAGTATACCACGCGAAC	0.374	2.32	0.429	0.131	0.542	0.506	-0.579	1.42	-0.0424	3.22	2.47	3.16	3.82	-0.891	2.16	1.91	0.583	-0.245
ATTCAAAGTTCACTAGGTAACGTAAGATTCAGCT	2.64	4.4	1.68	2.19	2.66	3.71	3.03	2.9	2.06	4.61	3.66	4.48	5.35	4.38	3.58	2.03	0.474	4.11
ATATGTAGGTTATCGGGTCATTCAATTTGCGCAT	7.45	7.56	2.44	2.36	2.28	3.43	1.39	3.8	1.75	2.87	3.35	3.52	2.68	1.57	3.4	3.59	2.86	2.76
ATCTCTAGGTAACAAGTTGAGTGAAAGAGAGGAC	3.42	2.71	1.43	1.04	0.666	0.294	0.569	0.445	1.29	0.64	0.79	0.858	0.91	-0.013	0.381	1.41	0.716	0.639
ATCGCAAGGTCGAAGGTGAGTATACCCACCCGAA	-0.513	1.21	0.246	-0.257	0.231	1.89	-0.311	2.65	-0.621	2.41	1.17	2.67	2.23	0.978	2.93	2.12	-0.0109	0.489
TGTCAAAGTTCAAAGATAACGTAAGTATCCACAC	-0.252	3.78	1.64	1.45	2.47	4.66	3.83	3.6	1.54	4.92	3.35	5.44	6.18	4.22	4.6	1.86	-0.41	3.32
CCTCGGAGGACAACAGGAGGTCAGAGATGCCAGA	-0.0162	0.314	-0.377	-1.49	1.1	2.04	0.508	2.05	0.885	2.8	3.66	3.42	3.31	0.124	1.95	2.83	1.02	1.41
CCTCGGAGGACAAAAGGTCAGAGCTGTCCGCTTT	1.07	1.62	-0.684	-1.47	4.04	3.72	0.0706	4.59	0.836	4.61	5.18	6.04	5.86	0.812	4.67	3.07	0.53	0.674
CGAACTAGGTCAGCCAGGACAGTGAATACATTGA	7.76	7.73	1.49	0.655	1.34	0.744	-0.0382	0.595	0.0532	3.45	2.65	3.04	4.54	1.2	1.54	3.12	1.45	0.353
TCTAGTTGGTCAAAGGTCACACCCTCGAAATGCG	3.68	6.43	1.66	0.719	6.91	6.04	2.22	7.62	4.33	5.02	5.03	6.9	6.12	2.29	8.03	4.02	2.2	3.2
TCTTGTAGATCAAGCAGGTTAAGCAAGCCTGAGT	1.65	0.529	-0.37	-0.0257	-0.443	0.0788	-0.00179	0.628	-0.655	0.278	0.0597	-0.0759	-0.399	0.344	0.228	0.275	-0.299	-0.175
TAGCCTAGGTCATGGGCCGGTATACCACGCGAAC	1.46	3.44	-0.00724	-0.404	1.23	1.8	-0.488	2.94	-0.0532	3.9	3.04	4.1	4.58	-0.511	3.4	3.15	1.37	0.45
GCTCGTTGGTCAGTAAAAGGTCACACACCGGTCG	0.994	2.63	0.257	0.405	4.91	5.35	1.21	6.7	2.93	4.48	5.31	5.69	5.36	0.666	5.85	3.91	2.35	2.44
GCTTGTAGATCAAGGTTAAGAAGGACTAAGCTAA	1.59	0.939	-0.676	0.139	-0.16	0.306	-0.0751	0.701	-0.375	0.923	0.182	0.382	0.268	-0.0285	0.716	1.18	-0.165	-0.0273
CAGAGTAGGTTATGGGGCATTCAGGCAACGGTGA	3.95	4.66	1.11	0.548	1.69	0.233	0.246	0.549	0.726	1.23	1.24	0.814	0.945	-0.321	0.947	0.691	0.428	0.315
TCTATTAGTTAAAGGGCAACCGACGAGTCCGTTT	2.36	0.552	0.374	1.04	1.7	1.32	0.941	1.18	1.13	2.47	2.17	1.22	1.42	1.7	1.28	0.666	-0.0439	1.77
